{
  "source": "paper PMC5540273",
  "about": "(PLoS ONE, 2017);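 further: KINOMEscan kinase panel screen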",
  "data": [
    {"tested_on": "SYK", "details": "concentration: 1 μM, replicates: in singlicate; n = 1", "units": {"%Inh": "%"}, "values": [
      {"smiles": "CN1CCC(n2cnc(-c3ccc(F)cc3)c2-c2ccnc(NC3CCNCC3)n2)CC1", "note": "[SB-229482]", "%Inh": 0},
      {"smiles": "COc1cc2ncnc(Nc3ccc(OCc4ccccc4Br)c(Cl)c3)c2cc1OC.Cl", "note": "[GI261590]", "%Inh": 33},
      {"smiles": "CC(=O)Nc1n[nH]c2ncc(-c3ccccc3)cc12", "note": "[SB-548492]", "%Inh": 2},
      {"smiles": "CNc1nccc(-c2c(-c3ccc(F)cc3)ncn2C2CCN(C)CC2)n1", "note": "[SB-222903]", "%Inh": 27},
      {"smiles": "O=C(Nc1ccccc1F)NC1CCN(c2ccnc(Nc3ccc(F)cc3)n2)C1", "note": "(stereo not shown) [GSK1379722]", "%Inh": 10},
      {"smiles": "O=C(NCCCN1CCCC1=O)c1cnc(NCc2cc(Cl)ccc2Cl)nc1NC1CCNCC1", "%Inh": 8},
      {"smiles": "O=c1cc(N2CCOCC2)nc2n(Cc3cccc(Cl)c3)ccn12", "note": "[GSK2296823]", "%Inh": 5},
      {"smiles": "Nc1n[nH]c2nnc(-c3ccccc3)cc12", "note": "[SB-517389]", "%Inh": 5},
      {"smiles": "O=C(Nc1n[nH]c2nc(-c3ccco3)c(Br)cc12)c1ccc(CN2CCCC2)cc1.O=C(O)[C@H](O)[C@@H](O)C(=O)O", "note": "[SB-742352]", "%Inh": 10},
      {"smiles": "Nc1nc(-c2cccnc2)c(-c2ccnc3ccccc23)s1", "note": "[GW684083]", "%Inh": 34},
      {"smiles": "c1ccc(-c2ccc3c(-c4ccnc(Nc5ccc6c(c5)OCCO6)n4)cnn3n2)cc1", "note": "[GW818941]", "%Inh": 7},
      {"smiles": "Nc1nc(-c2ccc3c(N)n[nH]c3c2)cc(N2CCC[C@@H](C(=O)Nc3ccccc3)C2)n1.O=C(O)C(F)(F)F.O=C(O)C(F)(F)F", "note": "[GSK2288359]", "%Inh": 0},
      {"smiles": "COC(=O)c1cccc(NC(=O)NCCNc2ccnc(Nc3ccc(F)cc3)n2)c1", "note": "[GSK1379883]", "%Inh": 5}
    ]}
  ]
}
